Our source for the inhibition values is PubChem BioAssay AID449762 (Southern Research Specialized Biocontainment Screening …, 2010).

Each structure is given as a SMILES string. In all, about 330,000 compounds went through this assay and about 1,900 (0.58%) were called active. Roughly 4% stayed inconclusive and do not appear here. Cut-off read from the data, not from the text of the source: inconclusive = inhibition above about 70% without an active follow-up result; inactive = below that. Not all results are given here. Entries with a potency or affinity are not part of this list.

What is called inhibition is the relative decrease from the control value, in per cent.

This experiment in a line: M. tuberculosis growth inhibition, HTS (AID 449762).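 Note: bacterial growth assessed after seven days of incubation.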 The settings on record: M. tuberculosis H37Rv growth inhibition, 7H9 media; at 25 µM; stronger effect = higher value.
Consider `COc1ccc(N2CCN(CCNC(=O)c3ccc(NC(=O)C4CCCO4)cc3)CC2)cc1` (stereo not drawn), for which the inhibition was -2.8% (inactive).

Take `CC1CCN(C2=NC(=O)/C(=C/c3cn[nH]c3-c3ccccc3)S2)CC1`: the inhibition was 12.8% (inactive). Consider `O=C1N=C(N2CCCC2)S/C1=C\c1cn[nH]c1-c1ccccc1`, for which the inhibition was -6.16% (inactive). `CCOC(=O)c1[nH]c2c(c1-c1ccccc1)C(=O)CC(c1ccccc1)C2` (stereo not drawn): the inhibition was 3.2% (inactive). Consider `Nc1nc2ccccc2n1CCN1CCCC1`, for which the inhibition was -1.87% (inactive). The same measure for `CC(C)(C)c1ccc(C(=O)O)c(C(=O)c2ccccc2)c1`: -4.75% (inactive); for `Brc1cnc2nc(SC/C=C/c3ccccc3)[nH]c2c1`: -5.71% (inactive); for `COc1cccc(C(=O)NCC2CCN(c3ccc(S(=O)(=O)N4CCOCC4)cc3)CC2)c1`: -13.8% (inactive). As to `COc1ccccc1C(=O)NCC1CCN(c2ccc(S(=O)(=O)N3CCOCC3)cc2)CC1`, the inhibition is 2.24% (inactive). Regarding `CC(=O)NS(=O)(=O)c1ccc(NS(=O)(=O)c2ccccc2[N+](=O)[O-])cc1`, the inhibition is 3.53% (inactive). With `CCCCNC(=O)CN(c1cc(C(F)(F)F)ccc1Cl)S(C)(=O)=O`, the inhibition is -6.63% (inactive). Consider `CCN(CC)CCCC(C)NC(=O)c1ccc(C(F)(F)F)cc1` (stereo not drawn), for which the inhibition was -7.51% (inactive).

For the compound `O=C(CCN1CCCC1)Nc1ccccc1`, the inhibition is 22.9% (inactive). The same measure for `Cc1ccc(C)c(N2CCN(C(=S)Nc3ccc4nc(N5CCOCC5)cc(C)c4c3)CC2)c1`: -4.9% (inactive); for `Cc1cc(N2CCN(C)CC2)nc2ccc(NC(=S)N3CCCCCC3)cc12`: 3.75% (inactive). In the case of `CCN(CCCNC(=O)CNC(=O)c1nn(-c2ccc(OC)cc2)c(=O)c2ccccc12)c1cccc(C)c1` it was 8.46% (inactive).

`Cc1cc2c(cc1C)CSC(c1ccccc1O)SC2`: the inhibition is 13.6% (inactive). `Cc1cc2c(cc1C)CSC(c1ccc3ccccc3c1O)SC2`: the inhibition was -4.57% (inactive). Regarding `CCOc1ccc2oc(=O)cc(CN3CCN(C(=O)c4ccco4)CC3)c2c1`, the inhibition was 4.6% (inactive).

In the case of `CN1/C(=C\C(=O)COC(=O)c2ccco2)C(C)(C)c2ccccc21`, the inhibition was 0.58% (inactive). For the compound `CN1/C(=C\C(=O)COC(=O)c2ccc(O)cc2)C(C)(C)c2ccccc21`, the inhibition is -3.13% (inactive). For `Cn1c(N)c(C(=O)COC(=O)c2ccco2)c(=O)n(C)c1=O`, the inhibition is 1.11% (inactive).

On to `CN1/C(=C\C(=O)C[n+]2cccc(C(N)=O)c2)C(C)(C)c2ccccc21`, for which the inhibition is 0.09% (inactive).

In the case of `Cc1ccc[n+](CC(=O)/C=C2\N(C)c3ccccc3C2(C)C)c1`, the inhibition was -2.49% (inactive). `Cn1c(N)c(C(=O)COC(=O)c2ccc(Br)o2)c(=O)n(C)c1=O`: the inhibition is 1.58% (inactive). Consider `COc1ccc(Cl)cc1NC(=O)CSc1nnc(-c2ccco2)o1`, for which the inhibition was -2.66% (inactive).

With `O=C(OCC(=O)N1CCCCC1)c1c[nH]c(=O)[nH]c1=O`, the inhibition was -1.77% (inactive).

Take `COc1ccccc1C(=O)NC(CCSC)C(=O)NNC(=O)c1ccccc1O` (stereo not drawn): the inhibition was -6.8% (inactive). In the case of `CC(C)(C)C(=O)O/N=C(\N)c1ccc(Oc2cc(Cl)cc(Cl)c2)c([N+](=O)[O-])c1`, the inhibition was 0.8% (inactive).

In the case of `CCCCN1CC(O)=C(c2nc3ccccc3[nH]2)C1=N`, the inhibition is -10.6% (inactive). As to `COc1ccc(NC(=O)N(C)C[C@H]2Oc3ccc(NC(=O)Cc4ccccc4)cc3C(=O)N([C@H](C)CO)C[C@@H]2C)cc1`, the inhibition is -4.97% (inactive). Regarding `COc1ccc(C(=O)NCC(c2ccc3c(c2)OCO3)N2CCN(c3ccc(OC)cc3)CC2)cc1` (stereo not drawn), the inhibition was 7.52% (inactive). As to `O=C(COc1ncnc2cc([N+](=O)[O-])ccc12)NC1CCCCC1`, the inhibition is -3.77% (inactive). `CCOC(=O)c1ccc(NC(=O)CSc2nc(C)nc3c2c(=O)n(C)c(=O)n3C)cc1`: the inhibition was -9.19% (inactive). As for `CCCC/C(=N/O)c1c(C)[nH]c2ccccc12`, the inhibition is -0.42% (inactive).

Turning to `CCc1sc2nc(SCC(=O)Nc3cc(C)on3)n(-c3cccc(OC)c3)c(=O)c2c1C`, the inhibition is -0.05% (inactive). For `Cc1c(NC(=O)c2noc3c2CCc2ccccc2-3)c(=O)n(-c2ccccc2)n1C`, the inhibition is 43% (inactive).

Turning to `COc1ccc2c(c1)CCc1c(C(=O)Nc3c(C)nn(Cc4ccccc4)c3C)noc1-2`, the inhibition was 0.29% (inactive). On to `CC(C)(C)c1nnc(NC(=O)CCS(=O)(=O)Cc2ccccc2)s1`, for which the inhibition was -8.95% (inactive). On to `O=C(Cc1ccc(Br)cc1)NC1CCSC1=O` (stereo not drawn), for which the inhibition is -3.33% (inactive). Turning to `O=C(c1cccs1)N1CCN(c2cccc(Cl)c2)CC1`, the inhibition was 0.26% (inactive).

Take `O=C(Cn1ccsc1=NC(=O)C(F)(F)F)c1ccccc1`: the inhibition was -3.48% (inactive).

For the compound `CC(=O)NC12CC3CC(C1)CC(C(=O)Nc1nccs1)(C3)C2`, the inhibition is -0.32% (inactive).

Turning to `CC(=O)NC12CC3CC(C1)CC(C(=O)Nc1nc4ccc(S(C)(=O)=O)cc4s1)(C3)C2`, the inhibition was -8.67% (inactive). In the case of `Cn1c(O)c(C2=c3ccccc3=NC2=O)[nH]c1=S` it was 37% (inactive). As for `Cc1ccc2c(c1)c(C1=NC(=S)NC1=O)c(O)n2C`, the inhibition was -2.95% (inactive).

As for `C/C(=N\NC(=O)c1ccc(Cn2cc([N+](=O)[O-])cn2)o1)c1cccc(NC(=O)c2cccnc2)c1`, the inhibition is -0.38% (inactive). Turning to `Clc1cccc(C2Nc3cccc4cccc(c34)N2)c1`, the inhibition is 11.6% (inactive). Take `O=C(c1ccccc1)c1ccc(OCCCCN2CCCCC2)cc1`: the inhibition was 3.79% (inactive). In the case of `O=C(c1ccccc1)c1ccc(OCCCN2CCCC2)cc1` it was -9.38% (inactive); in that of `Cc1nc(Nc2ccccc2)sc1C(=O)Nc1ccccc1`, 7.98% (inactive).

For `Cc1nc(Nc2c(Cl)cccc2Cl)sc1C(=O)Nc1ccccc1`, the inhibition is 12% (inactive). For `CC(NC(=O)/C(C#N)=C/c1cccs1)c1ccccc1` (stereo not drawn), the inhibition was -1.56% (inactive). On to `Clc1ccc2c(c1)C(c1ccccc1Cl)=NCc1nnc(Br)n1-2`, for which the inhibition was 6.91% (inactive). As for `CCOCCN1CCN(c2nnc3n2-c2ccc(Cl)cc2C(c2ccccc2Cl)=NC3)CC1`, the inhibition is 4.83% (inactive). In the case of `Cn1c(=O)c2c(nc(SCCN3CCOCC3)n2C)n(C)c1=O` it was 1% (inactive). For `O=C(CCc1ccc(Oc2cc([N+](=O)[O-])cc([N+](=O)[O-])c2)cc1)NC1CCCC1`, the inhibition was 30.8% (inactive). Turning to `O=C(c1ccc(Oc2ccc([N+](=O)[O-])cc2)cc1)N1CCCCCC1`, the inhibition was 20.3% (inactive).
